Measurements as given in PubChem BioAssay (NCI).
This is part of a sample that, as a whole, favours compounds with a hit. Of some 83,000 tested, about 20% had one in any assay.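 Percent growth is the endpoint: 0 to 100 indicates growth inhibition (40 means 60% inhibition), 0 means no net growth, and negative values indicate cell death.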 Values without a mark were called inactive. Calls of active or inactive are those of the source.

tested on: BT-549 breast; experiment: NCI-60 one-dose screen, 48 h (100 = growth as untreated, 0 = no growth, -100 = all killed); settings: 10 µM unless noted
Procedure: Growth inhibition of the BT-549 human tumor cell line is measured as a screen for anti-cancer activity. Cells are grown in 96 well plates and exposed to the test compound for 48 hours. Compounds are tested at a single concentration, which is 10^-5 M for most compounds. The reported endpoint is percent growth (GI% or GIPRCNT), where numbers from 0 - 100% represent growth inhibition, and numbers from -100% - 0 represent cell death. For example, a value of 40 represents 60% growth inhibition. A value of 0 means no net growth occurred over the course of the experiment. A value of -40 indicates 40% of cells at the beginning of the experiment died by the end of the experiment. A value of -100 means all cells are dead at the end of the experiment.
NCI-60 Human Tumor Cell Lines Screen was performed using the standard one-dose NCI protocol, which is described in more detail at https://dtp.cancer.gov/discovery_development/nci-60/default.htm.
Compounds with GIPRCNT values below 10 were considered active. Activity score was based on GIPRCNT using the following formula: […]
Score is 0 for GIPRCNT values of 100 or above, 50 for GIPRCNT values of 0, and 100 for GIPRCNT values of -100.

Row | SMILES | growth
1 | CC(C)[C@H](NC(=O)Cn1cc(C(=O)O)nn1)C(=O)O | 104%
2 | COc1ccc(Br)c(/C=C2\SC(=Nc3ccc(O)cc3)NC2=O)c1 | 83.5%
3 | Cc1ccc2nc(NC(=O)CSC(=S)N3CCN(c4ccccc4)CC3)sc2c1 | 102%
4 | COc1cccc(C2=NN3C(C2)c2ccccc2OC3c2ccc(/C=C3\SC(=O)NC3=O)cc2)c1 (stereo not given) | 97.1%
5 | CCN1CCN(c2cc(C)c3cc(NC(=O)c4ccc(OC)c(OC)c4)ccc3n2)CC1 | 42.3%
6 | O=C(N=Nc1c(O)[nH]c2ccccc12)c1oc2ccccc2c1CN1CCN(c2ccccc2)CC1 | 11.4%
7 | COc1cccc(-c2nn(C)c3sc(C(=O)NCCN4CCN(c5ccccc5F)CC4)cc23)c1 | 90.8%
8 | O=C(/C=C/c1cccc(Cl)c1)OCc1ccc2cc1OCC#C/C=C\C#CCO2 | 102%
9 | COc1ccc(/C(C#N)=C/c2nc3c(N4CCOCC4)nc(Cl)nc3n2C)cc1OC | -15.7% (active)
10 | COc1ccc(-c2nnc(COc3ccc(C(=O)/C=C/c4ccco4)cc3)o2)cc1 | 79.2%
11 | Cn1c(=O)n(C)c2cc(CNCCNc3ccnc4cc(Cl)ccc34)ccc21 | 90.8%
12 | COc1ccc(S(=O)(=O)N(Cc2ccc3c(n2)C=CC(C)(C)O3)C2CCC2)cc1OC | -25.2% (active)
13 | COC(=O)/C(CCC=C(C)C)=C1\[C@@H](OC(C)=O)C[C@@]2(C)[C@H]1C[C@@H](O)[C@H]1[C@@]3(C)CC[C@H](NCCCNCCCCNCCCN)[C@@H](C)[C@@H]3CC[C@@]12C | 80.4%
14 | CC(=S)NC(=O)C(=O)/C=C1/NC(=O)C(=O)S1 | 106%
15 | CC(C)c1ccc(S(=O)(=O)NC(=O)NC2CCCC2)cc1 | 100%
16 | CCOC(=O)C1(C(=O)OCC)N=C(c2ccccc2)C=C1c1ccccc1 | 97.9%
17 | COC(=O)c1c2c(c(C)[n+]([O-])c1C)C(=O)C(NCc1ccc(F)c(F)c1)=CC2=O | 66.4%
18 | O=C(O)c1cn(C2CC2)c2cc(N3CCN(C(=O)C[n+]4ccccc4)CC3)c(F)cc2c1=O | 102%
19 | O=C(CN1C=NC2C(N3CCOCC3)=NC=NC21)c1ccc(Br)cc1 (stereo not given) | 103%
20 | NC1(N2SC(S)=C3CCCC=C32)CCCCC1 | 118%

Row | SMILES | growth
21 | CCN1C(=O)N(CC)C2Nn3c(s/c(=C\c4ccccc4F)c3=O)=NC21 (stereo not given) | 44.3%
22 | C#CCn1cc(C=C2C(=O)N(C)C(=O)N(C)C2=O)c2cc(Cl)ccc21 | 116%
23 | CN1C(=O)N(C)C2C1NN=c1s/c(=C\c3ccc([N+](=O)[O-])cc3)c(=O)n12 (stereo not given) | 60.5%
24 | Clc1ccc(-c2nnc(COc3ccc(C4=NNC(c5ccco5)C4)cc3)o2)cc1 (stereo not given) | 81.6%
25 | CC[C@@H](C)[C@H](NC(=O)Cn1cc(CNC(=O)[C@@H](NC(=O)OCc2ccccc2)C(C)C)nn1)C(=O)O | 107%
26 | O=C(/C=C/c1ccc(C(F)(F)F)cc1)c1ccc(Nc2nc(NCCO)nc(N3CCOCC3)n2)cc1 | 61%
27 | Cc1ccc(NCCNCC(O)CO)c2c(=O)c3ccccc3sc12 (stereo not given) | 63.2%
28 | CC/C=C\C[C@H](O)C/C=C1/C(=O)C=C[C@@H]1C/C=C\CCCC(=O)OCCS(=O)(=O)c1ccccc1 | 2.95% (active)
29 | CCOC(=O)c1cc2c(n1Cc1ccccc1)-c1oncc1CCC2 | 101%
30 | COc1cc(NC(=O)CCSc2nc3ccccc3c(=O)n2Cc2ccccc2)cc(OC)c1OC | 86%
31 | CCN1C(=O)N(CC)C2Nn3c(s/c(=C4\C(=O)N(C(C)C)c5ccccc54)c3=O)=NC21 (stereo not given) | 27.7%
32 | CC(=O)n1cc(-c2c[nH]c3ccccc23)c(-c2ccc(Cl)cc2)n1 | 76.8%
33 | O=C(Nc1ccc(Cl)cc1)N1CCN(c2ccc3nncn3n2)CC1 | 43.4%
34 | O=S(=O)(c1ccc(NC(=S)NC23CC4CC(CC(C4)C2)C3)cc1)N1CCCCC1 | 93.8%
35 | COc1ccc(-n2c(C(O)c3ccccc3)n[nH]c2=S)cc1 (stereo not given) | 110%
36 | CNCCNc1nc2ccccc2c2c(=O)c3cc(OC)ccc3sc12 | 76.1%
37 | Cc1nc(Nc2cn[nH]c2C(=O)Nc2ccc(CN3CCN(C)CC3)cc2)c2ccsc2n1 | 88.5%
38 | O=C(N/N=C/c1ccccc1Cl)C(=O)Nc1cccc(C(F)(F)F)c1 | 112%
39 | O=C(CN1C(=O)/C(=C\c2ccc(Cl)cc2)SC1=S)Nc1ncc(Cc2ccc(Cl)cc2)s1 | 113%
40 | Cc1c(-c2csc(-n3nc(C(F)(F)F)cc3C(F)(F)F)n2)no[n+]1[O-] | 102%
